# In PubChem BioAssay (NCATS):
# Results filed as inconclusive are left out. This is one part of the list. Calls of active or inactive are those of the source. Unless noted, calls follow the shape of the dose curve; as a rule, active = well fitted curve in the direction sought with a large enough effect; inconclusive = small, poorly fitted or top-dose-only effect, or another doubt; inactive = no such curve, though single readings can be large; an effect the other way counts as inactive or inconclusive.
# Columns and labels:
# [1] = qHTS profiling for inhibitors of Plasmodium falciparum (3D7) proliferation (AID 743322);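 also: infected erythrocytes exposed to compound for 72 h before lysis; 100% = DMSO vehicle wells and 0% = 0.29 µM artemisinin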; details: P. falciparum 3D7 proliferation; at 28.7 µM (top of the series)
# In short: (§1)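 Parasite DNA was quantified by SYBR Green I fluorescence (ex 485, em 535 nm) after overnight lysis in saponin/Triton buffer at room temperature. Cultures at 0.3% parasitemia and 2.5% hematocrit were first exposed to compound for 72 h at 37 C; signals were normalised to artemisinin (0.29 uM) and vehicle wells.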
# [2] = qHTS profiling for inhibitors of Plasmodium falciparum (DD2) proliferation (AID 743323; call rule not given here); details: lower = more inhibition; at 28.7 µM (top of the series)
# In short: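 Parasite proliferation measured via DNA-dye fluorescence, as uninfected erythrocytes lack DNA. Cultures at 0.3% parasitemia and 2.5% hematocrit incubated 72 h with compound; signal scaled between vehicle and 0.29 uM artemisinin wells.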
# [3] = qHTS profiling for inhibitors of Plasmodium falciparum (HB3) proliferation (AID 743324); details: Plasmodium falciparum HB3 blood-stage proliferation; at 28.7 µM (top of the series);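 also: 100% = DMSO vehicle wells and 0% = artemisinin-treated control wells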
# In short: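 SYBR Green fluorescence (485 ex/535 em) of lysed cultures, incubated overnight at room temperature in the dark, quantifies parasite DNA. Infected erythrocytes at 0.3% parasitemia and 2.5% hematocrit were exposed 72 h; values normalized to DMSO and 0.29 uM artemisinin controls.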
# [4] = target: Calcium and integrin-binding protein 1 (Homo sapiens) (UniProt Q99828); assay: Primary qHTS for Identification of Calcium Integrin Binding Protein 1 (CIB1) Competitor (AID 1508620);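 also: GST tagged CIB1 binding a fluorescein labelled alphaIIb integrin peptide tracer; top concentration of the series differs between compounds; % is scaled to controls: 0 for no effect and ±100 for the full control effect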
# Chain of Calcium and integrin-binding protein 1 (Homo sapiens) (Q99828 whole entry, looked up): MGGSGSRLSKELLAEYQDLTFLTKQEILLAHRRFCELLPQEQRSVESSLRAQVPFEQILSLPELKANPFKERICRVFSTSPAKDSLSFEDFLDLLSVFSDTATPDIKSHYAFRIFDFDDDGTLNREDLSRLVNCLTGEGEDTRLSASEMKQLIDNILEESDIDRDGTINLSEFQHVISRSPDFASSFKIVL
# In short: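 CIB1-GST (1 uM final) and compound incubated 15 min at room temperature before adding FITC-alphaIIb peptide tracer (100 nM final). Competition for binding read by fluorescence polarization (ex 480, em 540) after another 15 min at room temperature.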
# [5] = target: Cytochrome P450 3A4 (Homo sapiens) (UniProt P08684); assay: qHTS Assay for Inhibitors and Substrates of Cytochrome P450 3A4 (AID 884); also: potency is read from the fitted curve at half-maximal effect; nearly all actives have a fitted effect of over 50% in size
# Chain of Cytochrome P450 3A4 (Homo sapiens) (P08684 whole entry, looked up): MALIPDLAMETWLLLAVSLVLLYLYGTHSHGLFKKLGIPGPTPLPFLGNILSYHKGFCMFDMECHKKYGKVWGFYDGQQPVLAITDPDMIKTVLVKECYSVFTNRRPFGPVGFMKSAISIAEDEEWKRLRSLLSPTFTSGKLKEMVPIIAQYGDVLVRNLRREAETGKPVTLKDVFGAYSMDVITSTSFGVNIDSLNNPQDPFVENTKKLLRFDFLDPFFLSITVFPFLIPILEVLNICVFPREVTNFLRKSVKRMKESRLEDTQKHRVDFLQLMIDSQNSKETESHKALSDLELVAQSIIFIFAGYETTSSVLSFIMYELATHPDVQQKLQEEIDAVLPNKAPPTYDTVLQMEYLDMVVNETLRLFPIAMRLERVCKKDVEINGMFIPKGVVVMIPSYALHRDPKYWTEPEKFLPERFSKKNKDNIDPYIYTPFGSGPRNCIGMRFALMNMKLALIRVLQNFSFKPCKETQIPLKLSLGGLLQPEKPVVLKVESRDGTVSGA
# In short: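 Luminescent readout of luciferin produced by CYP3A4 (20 nM) dealkylation of Luciferin-PPXE, 25 uM (its KM). NADPH-driven reaction ran 60 min at RT after 10 min compound preincubation; data scaled to 57 uM ketoconazole as 100% inhibition.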
# [6] = target: Cytochrome P450 3A4 (Homo sapiens) (UniProt P08684); assay: qHTS Assay for Activators of Cytochrome P450 3A4 (AID 885); also: nearly all actives have a fitted effect of over 65% in size
# In short: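 Using 20nM recombinant human CYP3A4 in potassium phosphate (200mM), substrate Luciferin-PPXE at 25uM, luminescent luciferin detection followed a 60-min RT NADPH reaction; data scaled to 57 uM ketoconazole.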
# [7] = target: Ubiquitin carboxyl-terminal hydrolase 2 (Homo sapiens) (UniProt O75604); assay: qHTS for Inhibitors of Ubiquitin-specific Protease USP2a Using CHOP2 as the Reporter: K484 Substrate (AID 652173);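 also: cleavage of internally quenched K48 di-ubiquitin substrate measured as rising fluorescence over time; potency is read from the fitted curve at half-maximal effect; nearly all actives have a fitted effect of over 70% in size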
# Chain of Ubiquitin carboxyl-terminal hydrolase 2 (Homo sapiens) (O75604 whole entry, looked up): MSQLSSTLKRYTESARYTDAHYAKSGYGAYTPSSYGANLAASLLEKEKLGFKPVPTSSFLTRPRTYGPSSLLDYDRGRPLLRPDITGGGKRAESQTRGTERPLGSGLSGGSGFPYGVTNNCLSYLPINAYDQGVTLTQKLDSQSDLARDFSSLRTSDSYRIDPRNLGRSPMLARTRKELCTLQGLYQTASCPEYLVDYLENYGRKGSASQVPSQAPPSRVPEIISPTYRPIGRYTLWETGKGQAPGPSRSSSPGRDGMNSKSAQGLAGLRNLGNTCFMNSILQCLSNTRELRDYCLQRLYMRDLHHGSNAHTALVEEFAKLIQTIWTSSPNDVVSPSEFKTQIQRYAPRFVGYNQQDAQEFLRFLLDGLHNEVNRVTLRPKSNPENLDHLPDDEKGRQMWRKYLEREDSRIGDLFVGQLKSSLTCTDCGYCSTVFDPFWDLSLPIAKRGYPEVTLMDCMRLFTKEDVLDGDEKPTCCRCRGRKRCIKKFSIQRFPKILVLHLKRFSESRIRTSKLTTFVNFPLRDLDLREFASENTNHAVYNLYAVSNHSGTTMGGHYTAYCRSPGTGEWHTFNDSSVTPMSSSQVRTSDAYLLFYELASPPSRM
# In short: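 Kinetic fluorescence (Ex 525/Em 598) tracked cleavage of an internally quenched K48 di-ubiquitin substrate, added as a 100 nM solution. The enzyme was added as a 5 nM USP2 solution before compound pinning, with no-enzyme controls. Buffer: Tris pH 8, beta-mercaptoethanol, CHAPS.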
# [8] = target: DNA polymerase kappa (Homo sapiens) (UniProt Q9UBT6); assay: qHTS for Inhibitors of Polymerase Kappa: Confirmatory Assay for Cherry-picked Compounds (AID 720501); details: purified Pol-kappa, fluorescent strand-displacement substrate; also: potency is read from the fitted curve at half-maximal effect
# Chain of DNA polymerase kappa (Homo sapiens) (Q9UBT6 whole entry, looked up): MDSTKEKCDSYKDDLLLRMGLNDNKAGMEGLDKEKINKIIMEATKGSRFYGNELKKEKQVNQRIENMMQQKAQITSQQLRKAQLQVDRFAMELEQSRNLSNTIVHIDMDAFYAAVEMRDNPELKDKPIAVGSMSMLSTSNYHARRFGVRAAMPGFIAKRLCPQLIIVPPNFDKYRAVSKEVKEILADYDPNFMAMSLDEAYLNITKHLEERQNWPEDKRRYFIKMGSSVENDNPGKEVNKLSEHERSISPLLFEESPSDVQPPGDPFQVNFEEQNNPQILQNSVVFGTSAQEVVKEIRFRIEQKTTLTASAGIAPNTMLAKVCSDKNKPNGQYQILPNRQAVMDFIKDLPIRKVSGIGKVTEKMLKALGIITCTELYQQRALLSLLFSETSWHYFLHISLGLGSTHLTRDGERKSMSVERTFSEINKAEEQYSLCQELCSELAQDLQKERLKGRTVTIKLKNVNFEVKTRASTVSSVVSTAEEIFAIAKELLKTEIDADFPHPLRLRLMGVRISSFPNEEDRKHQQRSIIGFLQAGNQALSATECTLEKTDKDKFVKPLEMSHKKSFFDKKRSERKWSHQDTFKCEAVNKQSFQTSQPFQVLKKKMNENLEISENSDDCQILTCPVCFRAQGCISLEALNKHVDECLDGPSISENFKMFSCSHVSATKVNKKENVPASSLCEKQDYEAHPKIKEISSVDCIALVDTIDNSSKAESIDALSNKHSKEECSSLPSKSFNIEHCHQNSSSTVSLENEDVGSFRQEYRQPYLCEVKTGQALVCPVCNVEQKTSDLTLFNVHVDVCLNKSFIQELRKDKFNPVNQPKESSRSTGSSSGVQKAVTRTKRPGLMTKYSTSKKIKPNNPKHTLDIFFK
# In short: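 Strand-displacement fluorescence read-out: TAMRA reporter released from a BHQ-2-quenched template, measured at 525/598 nm over a 10 min kinetic window. Substrate was 50 nM final; enzyme was 10 nM Pol-kappa, preincubated 15 min at room temperature with compound.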
# [9] = qHTS profiling of the MIPE4 collection as inhibitors of Plasmodium falciparum (3D7) proliferation (AID 743344; call rule not given here;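 also: scaled between DMSO vehicle wells and 0.29 µM artemisinin as full inhibition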); details: P. falciparum 3D7 in erythrocytes, SYBR Green DNA fluorescence, 72 h; at 28.5 µM (top of the series)
# In short: as §1
# [10] = qHTS profiling of the MIPE4 collection as inhibitors of Plasmodium falciparum (DD2) proliferation (AID 743345; call rule not given here); details: P. falciparum Dd2 in erythrocytes, SYBR Green DNA, 72 h; at 28.5 µM (top of the series)
# In short: as §1
# [11] = qHTS profiling of the MIPE4 collection as inhibitors of Plasmodium falciparum (DD2) proliferation (Rep 2) (AID 743346; call rule not given here); details: P. falciparum Dd2 in erythrocytes, SYBR Green DNA, 72 h; at 28.5 µM (top of the series)
# In short: as §1
# [12] = qHTS profiling of the MIPE4 collection as inhibitors of Plasmodium falciparum (HB3) proliferation (AID 743347; call rule not given here;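 also: plate controls were DMSO vehicle wells for no effect and artemisinin wells for full effect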); details: P. falciparum HB3 in erythrocytes, SYBR Green DNA, 72 h; at 28.5 µM (top of the series)
# In short: as §1
structure (smiles),measurement,setting,value
N[C@@H](Cc1ccc(OS(=O)(=O)c2cccnc2)cc1)C(=O)N1CCN(c2ccccc2)CC1,remaining parasite growth % (stronger effect = lower value),[1],41.2%
same,"activity, percent of control",[2],15.1%
same,"remaining proliferation (% of control), lower = more inhibition",[3],27.8%
same,Potency,[4],inactive
O=C([C@@H](Cc1ccc(O[S+](=O)([O-])c2cccnc2)cc1)N[S+](=O)([O-])c1cccc2cccnc12)N1CCN(c2ccccc2)CC1,remaining parasite growth % (stronger effect = lower value),[1],-1.01%
same,"activity, percent of control",[2],0.464%
same,"remaining proliferation (% of control), lower = more inhibition",[3],0.336%
same,Potency,[4],inactive
Cc1nc(NCc2ccccc2)c2nc(-c3ccccc3)n(CCN3CCOCC3)c2n1,Potency,[5],0.631 µM (active)
same,Potency,[6],inactive
same,Potency,[4],inactive
N[C@@H](Cc1ccc(O[S+](=O)([O-])c2cccc3cnccc23)cc1)C(=O)N1CCN(c2ccccc2)CC1,remaining parasite growth % (stronger effect = lower value),[1],-0.448%
same,"activity, percent of control",[2],3.27%
same,"remaining proliferation (% of control), lower = more inhibition",[3],1.2%
same,Potency,[4],inactive
Cc1ccc(S(=O)(=O)Nc2cccc(C(=O)Nc3nc(-c4ccc(Cl)cc4)cs3)c2)cc1,Potency,[7],2.43 µM (active)
same,Potency,[4],inactive
COC(=O)[C@H](Cc1ccc(O[S+](=O)([O-])c2cccc3cnccc23)cc1)N(C)[S+](=O)([O-])c1ccc2cnccc2c1,remaining parasite growth % (stronger effect = lower value),[1],-0.184%
same,"activity, percent of control",[2],3.76%
same,"remaining proliferation (% of control), lower = more inhibition",[3],0.837%
same,Potency,[4],inactive
O=C(NCCN1CCCC1)[C@H](Cc1ccc(OS(=O)(=O)c2cccc3cnccc23)cc1)NS(=O)(=O)c1cccc2cnccc12,remaining parasite growth % (stronger effect = lower value),[1],0.578%
same,"activity, percent of control",[2],49.2%
same,"remaining proliferation (% of control), lower = more inhibition",[3],1.37%
same,Potency,[4],inactive
COc1ccc(C2=Nn3c(nnc3-c3ccccc3OC)SC2)cc1OC1CCCC1,Potency,[8],4.23 µM (active)
same,Potency,[4],inactive
N[C@@H](Cc1ccc(O[S+](=O)([O-])c2cccc3cccnc23)cc1)C(=O)N1CCN(c2ccccc2)CC1,remaining parasite growth % (stronger effect = lower value),[1],0.473%
same,"activity, percent of control",[2],1%
same,"remaining proliferation (% of control), lower = more inhibition",[3],0.538%
same,Potency,[4],inactive
O=C(Nc1nc(-c2ccccc2)cs1)c1ccccc1Cl,Potency,[7],13.7 µM (active)
same,Potency,[4],inactive
CC(C)(C)OC(=O)N[C@@H](Cc1ccc(O[S+](=O)([O-])c2cccnc2)cc1)C(=O)N1CCN(c2ccccc2)CC1,remaining parasite growth % (stronger effect = lower value),[1],-0.793%
same,"activity, percent of control",[2],0.682%
same,"remaining proliferation (% of control), lower = more inhibition",[3],-0.169%
same,Potency,[4],inactive
Cc1ccc(-c2cc(C(=O)Nc3ccc(-n4cccn4)cc3)c3ccccc3n2)cc1C,Potency,[7],8.63 µM (active)
same,Potency,[4],inactive
CC(C)(C)OC(=O)N[C@@H](Cc1ccc(OS(=O)(=O)c2cccc3cnccc23)cc1)C(=O)N1CCCN(C(=O)OC(C)(C)C)CC1,"parasite growth, % of DMSO control",[9],5.32%
same,"parasite growth remaining, % of DMSO control (lower = more inhibition)",[10],7.99%
same,"parasite growth, % of control (lower = inhibition)",[11],34.3%
same,"growth, % of control",[12],7.55%
same,Potency,[4],inactive
Cc1ccc(NS(=O)(=O)c2cccc(C(=O)Nc3nc(-c4ccccc4)cs3)c2)cc1,Potency,[7],3.06 µM (active)
same,Potency,[4],inactive
CN1CCN(C(=O)[C@H](Cc2ccc(O[S+](=O)([O-])c3cccc4cnccc34)cc2)N[S+](=O)([O-])c2cccc3cnccc23)CC1,remaining parasite growth % (stronger effect = lower value),[1],10.3%
same,"activity, percent of control",[2],9.98%
same,"remaining proliferation (% of control), lower = more inhibition",[3],5.8%
same,Potency,[4],inactive
